Inconclusive results are not listed. Active and inactive are the calls of the source. Calls come from the whole dose curve; as a rule, active = well fitted inhibition curve with a large enough effect; inconclusive = small, poorly fitted or top-dose-only effect; inactive = no such curve, though single readings can be large or run the other way.
tested on: zebrafish ABCB5 (Abcb5) multidrug transporter; test: qHTS for characterization and localization of zebrafish homologs of the human ABCB1 multidrug transporter: ABCB5 transfected cells; conditions: CellTiter-Glo luminescence viability, 72 h; series mostly up to 46.1 µM
How it was run: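 Empty-vector, P-gp-overexpressing MDR-19 and zebrafish abcb4- or abcb5-transfected cells were exposed to ~90 P-gp substrates at varying concentrations for 72 h at 37C. Viability was read by CellTiter-Glo luminescence; cytotoxic meant inhibitory curve class, >50% maximal response and AC50 < 10 uM.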

Row | Compound | Potency
1 | CCC(C)C(=O)OC1CC(O)C23C4OCC5(C(O)CC2C1(C)C(O)O4)C3C(=O)C(O)C1(C)C(O)(c2ccoc2)CC2OC251 (stereo unspecified) | inactive
2 | Oc1ccc(-c2ccc(-c3cc(Nc4cccc(CNC5CC5)c4)n[nH]3)cc2)c(O)c1 | 5.26 µM (active)
3 | Cc1cc(Nc2cc(NC(=O)c3c(Cl)cccc3Cl)ccn2)nc(N)n1 | 7.43 µM (active)
4 | CC(NCc1ccc2c(c1)nc(NC(=O)c1ccc(-c3cn[nH]c3)s1)n2CC(C)(C)O)C(C)(C)C (stereo unspecified) | 3.72 µM (active)
5 | NC(=O)Nc1cc(-c2cccc(F)c2)sc1C(=O)N[C@H]1CCCNC1 | 0.662 µM (active)
6 | CN(C)CCN(C)C(=O)c1ccc(NC(=O)Nc2ccc(-c3nc(N4CCOCC4)c4ccn(CC(F)(F)F)c4n3)cc2)cc1 | 2.35 µM (active)
7 | CCS(=O)(=O)c1cccc(-c2cc(C(=O)NC3CCN(C)CC3)c(C)c3[nH]c4ncc(C)cc4c23)c1 | inactive
8 | NC(=O)Nc1cc(-c2ccc(CN3CCOCC3)c(F)c2)sc1C(=O)N[C@H]1CCCNC1 | 1.48 µM (active)
9 | CC1(C)CC(NC(=O)C(=O)Nc2ccc(Br)cc2)CC(C)(C)N1 | inactive
10 | N=C(N)c1ccc(OCCCCCOc2ccc(C(=N)N)cc2)cc1 | 13.2 µM (active)
11 | COCCn1c2c([n+](Cc3cnccn3)c1C)C(=O)c1ccccc1C2=O | 0.0935 µM (active)

From PubChem BioAssay AID1508633 (National Center for Advancing Translational Sciences (NCATS), 2021)
